# From PubChem
# TRHR agonist: TRH receptor (human) agonism | P34981 | TRHR cells, calcium flux fluo-8, FDSS agonist mode | activation, % at 2 µM | actives 0.18% (n = 360,000) | AID 493084; note: 0% is about no effect
# Target sequence (P34981 whole entry, looked up): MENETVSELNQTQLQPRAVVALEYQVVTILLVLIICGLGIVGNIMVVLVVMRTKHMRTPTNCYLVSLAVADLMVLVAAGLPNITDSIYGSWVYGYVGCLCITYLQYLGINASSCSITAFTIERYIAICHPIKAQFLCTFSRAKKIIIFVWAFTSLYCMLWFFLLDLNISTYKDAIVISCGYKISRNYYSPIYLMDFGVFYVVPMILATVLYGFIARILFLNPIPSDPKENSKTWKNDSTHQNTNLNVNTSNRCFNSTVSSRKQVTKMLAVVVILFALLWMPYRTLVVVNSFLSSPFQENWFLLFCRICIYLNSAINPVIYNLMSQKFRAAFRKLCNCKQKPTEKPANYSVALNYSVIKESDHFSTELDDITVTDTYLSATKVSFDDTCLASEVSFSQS
#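 TRHR-expressing cells loaded with fluo-8 calcium dye; 23 nL library compound pin-transferred, kinetic FDSS fluorescence (Ex 480/Em 530) recorded about 180 s for agonist-induced calcium release, before a 10 nM TRH EC20 addition for potentiator mode.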
# TRHR enhancer: allosterically enhances the human TRH receptor; P34981; TRHR cells, fluo-8 calcium fluorescence, EC20 TRH enhancement; enhancement, % at 2 µM; actives 0.66% (n = 360,000); in the data active = enhancement above about 30%; note: 0% is about no effect
#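 Enhancer read-out: after compound pinning and an initial kinetic agonist-mode read, an EC20 of TRH (10 nM final) was injected and fluo-8 calcium signal (Ex 480/Em 530) followed at 1 s/cycle for 100 cycles in TRHR-expressing cells.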
# D1 PAM: human D1 dopamine receptor positive modulation. P21728. HEK293 TREx D1 cells, calcium flux, dopamine EC20 potentiation. potentiation, % at 10 µM. actives 0.036% (n = 360,000); in the data active = potentiation above about 30%; note: 0% is about no effect
# D1 antag: human D1 dopamine receptor antagonism; actives 3.2% (n = 360,000); P21728; activity change, negative = inhibition, % at 10 µM; HEK293 TREx D1 cells, calcium flux, dopamine EC80; stronger effect = lower value; in the data active = activity change below about -30%; note: % is set by controls: 0 for no effect and ±100 for the full control effect
#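 Calcium flux readout: force-coupled, inducible Hek293 Trex D1 line, cells induced overnight at 30 C with tetracycline, dye-loaded 30–90 min at RT. Antagonism scored against EC80 dopamine challenge given 180 s after compound.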
# D1 ag: human D1 receptor agonism; HEK293 T-REx D1 cells, calcium flux, agonist mode; activation, % at 2 µM; actives 1% (n = 360,000); AID 504660; note: 0% is about no effect
#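 Inducible HEK293 T-REx D1 cells, force-coupled to calcium signalling, were plated at 4000 cells/well with tetracycline and held overnight at 30 C. After no-wash calcium dye loading, compound-evoked calcium rise over 180 s flagged agonists.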
# Starred values were filed as active, the others as inactive; . = no result shown. Hits are enriched below; roughly 4.7% of the tested compounds scored in any of these assays. Cut-off read from the data, not from the text of the source, unless noted: active = activation above about 30%; inactive = the rest.
SMILES,TRHR agonist,TRHR enhancer,D1 PAM,D1 antag,D1 ag
Cc1ccc2c(=O)cc(C(=O)Nc3ccc(S(=O)(=O)Nc4onc(C)c4C)cc3)oc2c1C,0,0,0,-14,1
O=C(CC1C(=O)N(c2ccccc2)C(=O)N1CCc1cccs1)Nc1ccc(Cl)cc1 (stereo not given),0,3,0,-11,2
COCCN(C(=O)CSc1nnc(Nc2ccc(C)cc2)s1)c1c(N)n(CC(C)C)c(=O)[nH]c1=O,0,14,36*,-6,2
CCN(CCCNC(=O)Cn1ncc2c(=O)oc3ccccc3c21)c1cccc(C)c1,-1,-6,-7,-37*,11
CCC1Oc2ccc(C)cc2N(CC(=O)NCCN2CCOCC2)C1=O (stereo not given),0,-1,-3,14,-2
COC(=S)Nc1cccc(C(F)(F)F)c1,-3,-3,-3,-7,0
COc1ccc(-c2cc(C)no2)cc1S(=O)(=O)NCC1CCN(Cc2cc(C)ccc2C)CC1,1,-1,-6,0,15
O=C(c1ccccc1)c1ccc(OCCn2cnc3ccccc3c2=O)cc1,0,-7,-6,-29,2
COC(=O)C1CCN(c2csc3ccc(C)cc3c2=O)CC1,0,1,0,1,1
C=CCN=c1scc(C)n1/N=C/c1ccc(O)c(O)c1,0,-1,-4,-50*,2
Cc1cc(C(=O)NC2CCCc3c2cnn3-c2cccc(C)c2C)no1 (stereo not given),0,-4,-6,-38*,5
COC(=O)c1ccccc1NC(=O)NCCc1c(C)nn(C)c1C,0,-4,1,-12,-1
O=[N+]([O-])c1ccc(CS(=O)(=O)N2CCN(c3ccccc3)CC2)cc1,1,-3,.,-30*,9
O=C(NCCC1=CCCCC1)c1ccc2c(c1)N(Cc1cccc(Cl)c1)C(=O)c1ccccc1S2=O (stereo not given),0,0,-7,1,5
CC(C)=CCC/C(C)=C/CC/C(C)=N/O,-1,-6,-4,-32*,2
CCOc1ccccc1NC(=O)CN(c1ccc(OC)cc1OC)S(=O)(=O)c1ccccc1[N+](=O)[O-],0,-6,-7,-44*,5
CCOc1ccc(CCNC(=O)CS(=O)(=O)Cc2nc(-c3cccc(Cl)c3)oc2C)cc1,1,-7,0,-16,8
COc1ccc(/C(C)=N\NC(=O)CSc2nnc(C)s2)cc1,0,-3,-4,9,1
CC(C(=O)NC1CCCC1)N(C(=O)CS(=O)CC(=O)Nc1ccc(F)cc1)c1ccc2c(c1)OCCO2 (stereo not given),0,-1,0,-52*,-1
O=C(Nc1cc(C(F)(F)F)ccc1Cl)C(Sc1nnc(-c2cccs2)o1)c1ccccc1 (stereo not given),0,18,-6,-45*,10
Cc1ccc(-c2ccc(/C=C(\C#N)C(N)=S)n2C)cc1,-1,9,-5,-51*,5
CCCCCC(=O)Nc1cc(S(=O)(=O)N2CCOCC2)ccc1Oc1ccc(OCC)cc1,0,-8,-2,-5,6
Cc1sc2ncn(CC(=O)Nc3ccc(C(C)C)cc3)c(=O)c2c1S(=O)(=O)N1CCN(c2ncccn2)CC1,2,5,0,-61*,1
COCCNCc1ccccc1,0,0,-4,-10,6
Cn1nc(-c2ccc(OCC(=O)Nc3ccc(Cl)cc3)cc2)c2ccccc2c1=O,-1,35*,-4,2,14
SMILES,TRHR agonist,TRHR enhancer,D1 PAM,D1 antag,D1 ag
CN1CCc2c(sc3c2C(=O)NC(c2ccccc2)N3)C1 (stereo not given),3,3,-2,23,11
Cc1ccc(C2C(C#N)=C(N)Oc3cc(N)ccc32)cc1 (stereo not given),0,-1,-2,2,2
Cc1ccc2nc(-c3ccc(NC(=O)COC(=O)c4ccc(Br)o4)cc3)sc2c1,0,4,46*,-7,4
CCc1ccc(-n2c(=O)c3cccnc3n2CC(=O)Nc2cc(F)ccc2F)cc1,0,-7,-4,-4,9
CCOc1ccc2nc(SCC(=O)Nc3ccc4[nH]c(=O)[nH]c4c3)[nH]c2c1,0,-3,-8,10,0
O=C(Nc1cccc(F)c1)C1CCN(S(=O)(=O)c2ccc3[nH]c4c(c3c2)CCCCC4)CC1,0,-1,-1,-32*,1
O=S(=O)(Nc1ccc(S(=O)(=O)N2CCOCC2)cc1)c1ccc(Br)cc1,-1,9,.,-5,3
